Reference: the supplement of paper PMC3545927
The other results are listed elsewhere or left out. How many sequences the whole screen found active is unknown.

Molecular target: furin, P09958
Assay: furin cleavage Z-score vs untreated control; higher = more cleavage, active = 3.5 or more, inactive = 1 or less, 8 variable residues between constant flanks
In short: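 Sequencing of released DNA, tagged with adapters by PCR, gave read counts used as abundance. That DNA was freed when purified furin cut N-terminally bead-bound 8-mer peptides fused to a cDNA oligonucleotide, in 0.01 ml reactions at 1:10 enzyme:substrate in 50 mM HEPES pH 7.5 with CaCl2 and NaCl, lasting 7.5, 15 or 30 min. The cleavage Z-score was the lowess-adjusted log count versus furin-free reactions, scaled by median absolute deviation.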

Sequence of furin, P09958 (P09958 whole entry): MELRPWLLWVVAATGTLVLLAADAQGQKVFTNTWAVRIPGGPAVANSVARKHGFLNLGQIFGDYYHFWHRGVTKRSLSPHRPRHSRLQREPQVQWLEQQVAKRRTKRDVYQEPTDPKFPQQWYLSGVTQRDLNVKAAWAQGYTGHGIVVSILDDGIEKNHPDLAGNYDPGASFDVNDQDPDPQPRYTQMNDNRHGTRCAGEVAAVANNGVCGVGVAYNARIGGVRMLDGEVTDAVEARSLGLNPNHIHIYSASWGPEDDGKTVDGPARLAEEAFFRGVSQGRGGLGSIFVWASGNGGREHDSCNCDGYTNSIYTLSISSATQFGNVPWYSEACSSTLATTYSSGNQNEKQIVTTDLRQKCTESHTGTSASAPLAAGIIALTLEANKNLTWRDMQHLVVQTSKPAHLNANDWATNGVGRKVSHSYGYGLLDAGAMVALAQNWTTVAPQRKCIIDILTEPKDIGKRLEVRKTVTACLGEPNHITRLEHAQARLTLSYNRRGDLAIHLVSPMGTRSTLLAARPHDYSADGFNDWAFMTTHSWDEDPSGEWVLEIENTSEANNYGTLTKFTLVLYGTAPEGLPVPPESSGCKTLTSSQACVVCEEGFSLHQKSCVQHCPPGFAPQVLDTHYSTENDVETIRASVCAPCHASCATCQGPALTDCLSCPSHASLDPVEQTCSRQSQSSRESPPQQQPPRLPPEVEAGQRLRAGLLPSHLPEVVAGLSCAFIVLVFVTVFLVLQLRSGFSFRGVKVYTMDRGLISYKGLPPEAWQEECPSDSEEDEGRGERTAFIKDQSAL

Q: Which “furin cleavage Z-score” value (7.5 min) does the source give for CASTKCSAHLAGNASASA [HC2514] here?
A: -0.0801 (inactive)

Q: What about the “furin cleavage Z-score” value (15 min) of the same sequence?
A: 1.2

Q: And the “furin cleavage Z-score” value (30 min)?
A: 0.075 (inactive)

Q: For CATCTTPCSGAGNASASA [HC1958], which “furin cleavage Z-score” value (7.5 min) is on record?
A: -0.852 (inactive)

Q: And the “furin cleavage Z-score” value (15 min)?
A: 0.00782 (inactive)

Q: What about the “furin cleavage Z-score” value (30 min) of the same sequence?
A: -0.733 (inactive)

Q: For CAHNNRVGRQAGNASASA [FS-596], which “furin cleavage Z-score” value (7.5 min) is on record?
A: 3.21

Q: And the “furin cleavage Z-score” value (15 min)?
A: 3.29

Q: And the “furin cleavage Z-score” value (30 min)?
A: 4.86 (active)

Q: Which results are given for CATVSRTGRQAGNASASA [FS-1660]?
A: furin cleavage Z-score (7.5 min): 0.744 (inactive); furin cleavage Z-score (15 min): 2.19; furin cleavage Z-score (30 min): 3.07

Q: For CARRGRFLNQAGNASASA [FS-3047], which “furin cleavage Z-score” value (7.5 min) is on record?
A: -0.612 (inactive)

Q: What about the “furin cleavage Z-score” value (15 min) of the same sequence?
A: -0.298 (inactive)

Q: What about the “furin cleavage Z-score” value (30 min) of the same sequence?
A: 1.14

Q: For CACRFRFGRQAGNASASA [FS-405], which “furin cleavage Z-score” value (7.5 min) is on record?
A: 2.68

Q: And the “furin cleavage Z-score” value (15 min)?
A: 3.98 (active)

Q: What about the “furin cleavage Z-score” value (30 min) of the same sequence?
A: 2.63

Q: Which “furin cleavage Z-score” value (7.5 min) does the source give for CAYNNRPWRPAGNASASA [FS-392] here?
A: -1.33 (inactive)

Q: What about the “furin cleavage Z-score” value (15 min) of the same sequence?
A: -0.755 (inactive)

Q: What about the “furin cleavage Z-score” value (30 min) of the same sequence?
A: -0.205 (inactive)

Q: How did the “furin cleavage Z-score” value (7.5 min) turn out when CAHQNIVDVQAGNASASA [HC507] was run?
A: -1.69 (inactive)

Q: What about the “furin cleavage Z-score” value (15 min) of the same sequence?
A: -1.38 (inactive)

Q: What about the “furin cleavage Z-score” value (30 min) of the same sequence?
A: 0.384 (inactive)

Q: What does the source list for CATGDNTTTSAGNASASA [HC1341]?
A: furin cleavage Z-score (7.5 min): 0.632 (inactive); furin cleavage Z-score (15 min): 0.808 (inactive); furin cleavage Z-score (30 min): -0.0812 (inactive)

Q: Which “furin cleavage Z-score” value (7.5 min) does the source give for CAEVMCHRPSAGNASASA [HC2346] here?
A: -0.818 (inactive)

Q: What about the “furin cleavage Z-score” value (15 min) of the same sequence?
A: -0.184 (inactive)

Q: What about the “furin cleavage Z-score” value (30 min) of the same sequence?
A: 0.158 (inactive)

Q: How did the “furin cleavage Z-score” value (7.5 min) turn out when CADCMEECSQAGNASASA [HC1820] was run?
A: -0.19 (inactive)

Q: What about the “furin cleavage Z-score” value (15 min) of the same sequence?
A: 0.0434 (inactive)

Q: What about the “furin cleavage Z-score” value (30 min) of the same sequence?
A: -0.219 (inactive)

Q: CAARVAIKSLAGNASASA [HC1495] was tested. Which “furin cleavage Z-score” value (7.5 min) did it give?
A: -0.648 (inactive)

Q: What about the “furin cleavage Z-score” value (15 min) of the same sequence?
A: -1.12 (inactive)

Q: What about the “furin cleavage Z-score” value (30 min) of the same sequence?
A: -0.674 (inactive)

Q: Which results are given for CACTRGVAKAAGNASASA [HC753]?
A: furin cleavage Z-score (7.5 min): -1.87 (inactive); furin cleavage Z-score (15 min): -0.584 (inactive); furin cleavage Z-score (30 min): -0.853 (inactive)

Q: With CATTPCVGSWAGNASASA [HC63] as the sequence, how does the “furin cleavage Z-score” value (7.5 min) read?
A: 1.12

Q: And the “furin cleavage Z-score” value (15 min)?
A: 0.786 (inactive)

Q: And the “furin cleavage Z-score” value (30 min)?
A: 1.12

Q: Which “furin cleavage Z-score” value (7.5 min) does the source give for CALVALGINAAGNASASA [HC864] here?
A: 1.29

Q: And the “furin cleavage Z-score” value (15 min)?
A: -0.504 (inactive)

Q: And the “furin cleavage Z-score” value (30 min)?
A: -2.31 (inactive)

Q: For CAWVAAQLAAAGNASASA [HC1068], which “furin cleavage Z-score” value (7.5 min) is on record?
A: 0.334 (inactive)

Q: And the “furin cleavage Z-score” value (15 min)?
A: 0.0281 (inactive)

Q: And the “furin cleavage Z-score” value (30 min)?
A: 0.213 (inactive)

Q: How did the “furin cleavage Z-score” value (7.5 min) turn out when CAWGPISYANAGNASASA [HC395] was run?
A: -0.888 (inactive)

Q: And the “furin cleavage Z-score” value (15 min)?
A: 0.0541 (inactive)

Q: And the “furin cleavage Z-score” value (30 min)?
A: -0.197 (inactive)

Q: Which results are given for CARSRRGVSEAGNASASA [FS-2461]?
A: furin cleavage Z-score (7.5 min): 8.54 (active); furin cleavage Z-score (15 min): 8.94 (active); furin cleavage Z-score (30 min): 5.25 (active)

Q: How did the “furin cleavage Z-score” value (7.5 min) turn out when CARSRRNDEEAGNASASA [FS-2608] was run?
A: 0.562 (inactive)

Q: And the “furin cleavage Z-score” value (15 min)?
A: 2.36

Q: And the “furin cleavage Z-score” value (30 min)?
A: 0.814 (inactive)

Q: Which “furin cleavage Z-score” value (7.5 min) does the source give for CARSRRDFGLAGNASASA [FS-2310] here?
A: 2.52

Q: What about the “furin cleavage Z-score” value (15 min) of the same sequence?
A: 5.69 (active)

Q: And the “furin cleavage Z-score” value (30 min)?
A: 4.78 (active)

Q: CARIMRDSGLAGNASASA [FS-2150] was tested. Which “furin cleavage Z-score” value (7.5 min) did it give?
A: -1.41 (inactive)

Q: What about the “furin cleavage Z-score” value (15 min) of the same sequence?
A: 0.545 (inactive)

Q: What about the “furin cleavage Z-score” value (30 min) of the same sequence?
A: 0.804 (inactive)

Q: With CARSRKAKEEAGNASASA [FS-2186] as the sequence, how does the “furin cleavage Z-score” value (7.5 min) read?
A: 0.169 (inactive)

Q: And the “furin cleavage Z-score” value (15 min)?
A: -0.905 (inactive)

Q: And the “furin cleavage Z-score” value (30 min)?
A: -0.373 (inactive)

Q: Which “furin cleavage Z-score” value (7.5 min) does the source give for CARSRKRVSEAGNASASA [FS-2460] here?
A: 0.0687 (inactive)

Q: What about the “furin cleavage Z-score” value (15 min) of the same sequence?
A: 0.727 (inactive)

Q: What about the “furin cleavage Z-score” value (30 min) of the same sequence?
A: 0.464 (inactive)

Q: Which “furin cleavage Z-score” value (7.5 min) does the source give for CARWGRGFGLAGNASASA [FS-3129] here?
A: 1.38

Q: What about the “furin cleavage Z-score” value (15 min) of the same sequence?
A: -3.28 (inactive)

Q: What about the “furin cleavage Z-score” value (30 min) of the same sequence?
A: 1.13

Q: With CARSRRDGRKAGNASASA [FS-3172] as the sequence, how does the “furin cleavage Z-score” value (7.5 min) read?
A: 6.47 (active)

Q: What about the “furin cleavage Z-score” value (15 min) of the same sequence?
A: 7.48 (active)

Q: And the “furin cleavage Z-score” value (30 min)?
A: 6.61 (active)

Q: With CARSRRDREEAGNASASA [FS-3236] as the sequence, how does the “furin cleavage Z-score” value (7.5 min) read?
A: 4.34 (active)

Q: What about the “furin cleavage Z-score” value (15 min) of the same sequence?
A: 4.09 (active)

Q: What about the “furin cleavage Z-score” value (30 min) of the same sequence?
A: 4.68 (active)

Q: CARDGRDGRKAGNASASA [FS-1999] was tested. Which “furin cleavage Z-score” value (7.5 min) did it give?
A: 1.36

Q: And the “furin cleavage Z-score” value (15 min)?
A: -0.614 (inactive)

Q: And the “furin cleavage Z-score” value (30 min)?
A: -0.387 (inactive)

Q: How did the “furin cleavage Z-score” value (7.5 min) turn out when CAMVPCHRPSAGNASASA [HC2306] was run?
A: 1.55

Q: And the “furin cleavage Z-score” value (15 min)?
A: 0.971 (inactive)

Q: What about the “furin cleavage Z-score” value (30 min) of the same sequence?
A: 1.19

Q: For CAVVCSSMSYAGNASASA [HC95], which “furin cleavage Z-score” value (7.5 min) is on record?
A: -0.171 (inactive)

Q: And the “furin cleavage Z-score” value (15 min)?
A: 0.902 (inactive)

Q: And the “furin cleavage Z-score” value (30 min)?
A: 0.436 (inactive)

Q: With CAPGDPDLSDAGNASASA [HC1358] as the sequence, how does the “furin cleavage Z-score” value (7.5 min) read?
A: -0.316 (inactive)

Q: And the “furin cleavage Z-score” value (15 min)?
A: -0.713 (inactive)

Q: What about the “furin cleavage Z-score” value (30 min) of the same sequence?
A: -1.52 (inactive)

Q: With CACGSGPWITAGNASASA [HC459] as the sequence, how does the “furin cleavage Z-score” value (7.5 min) read?
A: -1.7 (inactive)

Q: And the “furin cleavage Z-score” value (15 min)?
A: -2.37 (inactive)

Q: And the “furin cleavage Z-score” value (30 min)?
A: -1.44 (inactive)

Q: How did the “furin cleavage Z-score” value (7.5 min) turn out when CARQKRAWITAGNASASA [FS-3202] was run?
A: 2.68

Q: What about the “furin cleavage Z-score” value (15 min) of the same sequence?
A: 3.79 (active)

Q: What about the “furin cleavage Z-score” value (30 min) of the same sequence?
A: 6.77 (active)

Q: Which results are given for CARQKRAVATAGNASASA [FS-2360]?
A: furin cleavage Z-score (7.5 min): 9.36 (active); furin cleavage Z-score (15 min): 11.9 (active); furin cleavage Z-score (30 min): 7.99 (active)

Q: How did the “furin cleavage Z-score” value (7.5 min) turn out when CARQKRQLWDAGNASASA [FS-2291] was run?
A: 5.3 (active)

Q: What about the “furin cleavage Z-score” value (15 min) of the same sequence?
A: 8.17 (active)

Q: And the “furin cleavage Z-score” value (30 min)?
A: 8.7 (active)

Q: For CARQKRQNKEAGNASASA [FS-2756], which “furin cleavage Z-score” value (7.5 min) is on record?
A: 1.89

Q: What about the “furin cleavage Z-score” value (15 min) of the same sequence?
A: 0.961 (inactive)

Q: And the “furin cleavage Z-score” value (30 min)?
A: 3.45

Q: Which results are given for CALWMMLLISAGNASASA [HC528]?
A: furin cleavage Z-score (7.5 min): -0.863 (inactive); furin cleavage Z-score (15 min): -0.739 (inactive); furin cleavage Z-score (30 min): -0.913 (inactive)

Q: Which results are given for CASTLPGNPAAGNASASA [HC1050]?
A: furin cleavage Z-score (7.5 min): -1.13 (inactive); furin cleavage Z-score (15 min): 0.099 (inactive); furin cleavage Z-score (30 min): -1.54 (inactive)

Q: CARSRRALPPAGNASASA [FS-2239] was tested. Which “furin cleavage Z-score” value (7.5 min) did it give?
A: 7.76 (active)

Q: And the “furin cleavage Z-score” value (15 min)?
A: 7.46 (active)

Q: What about the “furin cleavage Z-score” value (30 min) of the same sequence?
A: 7.12 (active)

Q: What does the source list for CARSRRWKVKAGNASASA [FS-3211]?
A: furin cleavage Z-score (7.5 min): 1.85; furin cleavage Z-score (15 min): -0.535 (inactive); furin cleavage Z-score (30 min): 0.212 (inactive)

Q: With CARSRRAQPPAGNASASA [FS-2814] as the sequence, how does the “furin cleavage Z-score” value (7.5 min) read?
A: 3.03

Q: And the “furin cleavage Z-score” value (15 min)?
A: 4.42 (active)

Q: And the “furin cleavage Z-score” value (30 min)?
A: 4.27 (active)

Q: Which results are given for CARSRRCTCFAGNASASA [FS-2187]?
A: furin cleavage Z-score (7.5 min): -0.747 (inactive); furin cleavage Z-score (15 min): -0.988 (inactive); furin cleavage Z-score (30 min): -0.963 (inactive)

Q: For CARSRRCLRDAGNASASA [FS-2607], which “furin cleavage Z-score” value (7.5 min) is on record?
A: 4.81 (active)

Q: What about the “furin cleavage Z-score” value (15 min) of the same sequence?
A: 5.74 (active)

Q: What about the “furin cleavage Z-score” value (30 min) of the same sequence?
A: 5.33 (active)

Q: What does the source list for CARSRRKLMVAGNASASA [FS-2817]?
A: furin cleavage Z-score (7.5 min): -1.98 (inactive); furin cleavage Z-score (15 min): -0.17 (inactive); furin cleavage Z-score (30 min): -0.107 (inactive)

Q: How did the “furin cleavage Z-score” value (7.5 min) turn out when CARSRRNVVMAGNASASA [FS-2382] was run?
A: 5.51 (active)

Q: What about the “furin cleavage Z-score” value (15 min) of the same sequence?
A: 8.6 (active)

Q: And the “furin cleavage Z-score” value (30 min)?
A: 7.9 (active)
